Source: PubChem BioAssay (Tox21)
Inconclusive results are not listed. Where a call stands in place of a potency, no number is given. A number with no mark means an inactive call. The source made the active and inactive calls. Calls come from the whole dose curve.

These molecules were tested against Peroxisome proliferator-activated receptor delta (Homo sapiens) (UniProt Q03181) (assay: qHTS assay to identify small molecule agonists of the peroxisome proliferator-activated receptor delta (PPARd) signaling pathway (AID 743212)). Conditions: HEK293H PPARd-UAS-bla, beta-lactamase FRET ratio, 17 h; series mostly up to 62.6 µM; activation: at the top concentration.
Chain of Peroxisome proliferator-activated receptor delta (Homo sapiens) (Q03181 whole entry, looked up): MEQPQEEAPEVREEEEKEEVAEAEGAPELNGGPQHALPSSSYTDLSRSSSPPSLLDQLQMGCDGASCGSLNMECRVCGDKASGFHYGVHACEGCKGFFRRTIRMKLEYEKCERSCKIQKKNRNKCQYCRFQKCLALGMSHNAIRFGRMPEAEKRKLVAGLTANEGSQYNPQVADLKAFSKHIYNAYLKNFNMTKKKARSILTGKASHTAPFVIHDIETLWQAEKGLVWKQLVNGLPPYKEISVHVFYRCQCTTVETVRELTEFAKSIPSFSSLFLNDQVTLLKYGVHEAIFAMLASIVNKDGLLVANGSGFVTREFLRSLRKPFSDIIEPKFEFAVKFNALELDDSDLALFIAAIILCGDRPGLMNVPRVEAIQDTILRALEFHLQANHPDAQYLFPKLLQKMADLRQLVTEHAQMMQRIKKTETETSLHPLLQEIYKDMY
Description: U.S. Tox21 Program National Center for Advancing Translational Sciences [NCATS] NIH Chemical Genomics Center [NCGC] U.S. Environmental Protection Agency [EPA] National Institutes of Environmental Health Sciences [NIEHS] National Toxicology Program [NTP] U.S. Food and Drug Administration [FDA] Tox21 Assay Overview: The peroxisome proliferator-activated receptors (PPARs) are lipid-activated transcription factors of the nuclear receptor superfamily with three distinct subtypes namely PPAR alpha, PPAR delta (PPARd) and PPAR gamma. All these subtypes heterodimerizes with Retinoid X receptor (RXR) and have different physiological functions. […] To identify the compounds that activate PPAR-delta signaling, GeneBLAzer PPAR delta UAS-bla HEK293H cell line (Invitrogen, Carlsbad, CA, USA) containing a beta-lactamase reporter gene under the control of an Upstream Activator Sequence (UAS) was used to screen the Tox21 compound library.
Tox21 Assay Protocol Summary: PPARd-bla cells were dispensed at 3000 cells/6uL/well in 1536-well black wall/clear bottom plates using a Multidrop Combi (Thermo Fisher Scientific, Waltham, MA) dispenser. After the assay plates were incubated at 37 C and 5% CO2 for 5 h, 23 nL of compounds dissolved in DMSO, positive controls or DMSO only was transferred to the assay plate by a Pintool station (Kalypsys, San Diego, CA). The assay plates were incubated at 37C for 17 h. After 1 uL of LiveBLAzerTM B/G FRET substrate was added using a Bioraptr Flying Reagent Dispenser (FRD) workstation (Beckman Coulter, Indianapolis, IN, USA), the plates were incubated at room temperature for 2 h, and fluorescence intensity was measured by an Envision plate reader (PerkinElmer, Shelton, CT).
For `CN(C)c1ccc(Cc2ccc(N(C)C)cc2)cc1`, the Potency was “inactive”.
In the case of `O=c1[nH]cnc2[nH]ncc12`, the Potency is reported as “inactive”.
`CCCCCCCCCCN` was tested, and the Potency was “inactive”.
`COC(=O)c1cccnc1` was tested, and the Potency was “inactive”.
With `COc1ccc(CCC(C)=O)cc1` the Potency was “inactive”.
For `Nc1nc(N)nc(-c2ccccc2)n1`, the Potency was “inactive”.
In the case of `CCNc1cccc(C)c1`, the Potency is reported as “inactive”.
`CCCCCCC=O` was tested, and the Potency was “inactive”.
For `CC(C)CC(=O)CC(C)CC(C)C` (stereo not given), the Potency was “inactive”.
With `CCCCCCCCCCCCCCCC(=O)OC(C)C` the Potency was “inactive”.
For `O=C(O)CCCCCCCCC(=O)O`, the Potency was “inactive”.
With `CCO[Si](CCCN)(OCC)OCC` the Potency was “inactive”.
With `COc1ccccc1OCC(O)CO` (stereo not given) the Potency was “inactive”.
`COCCOC(=O)c1ccccc1C(=O)OCCOC` was tested, and the Potency was “inactive”.
`CNC(=O)Oc1ccc2c(c1)[C@]1(C)CCN(C)[C@@H]1N2C` was tested, and the Potency was “inactive”.
In the case of `CCCCC(C=O)CC` (stereo not given), the Potency is reported as “inactive”.
In the case of `CCCCOC(=O)c1ccc(N)cc1`, the Potency is reported as “inactive”.
With `O=C(O)c1ccc(C(=O)O)c(C(=O)O)c1` the Potency was “inactive”.
In the case of `NC(=S)NNC(N)=S`, the Potency is reported as “inactive”.
With `O=C(OCC1CCC2OC2C1)C1CCC2OC2C1` (stereo not given) the Potency was “inactive”.
In the case of `C=C(C)C(=O)OCC(C)C`, the Potency is reported as “inactive”.
For `CC(=O)CC(C)(C)O`, the Potency was “inactive”.
`CN/C(=C\[N+](=O)[O-])NCCSCc1csc(CN(C)C)n1` was tested, and the Potency was “inactive”.
With `COc1cc(OC)c(C(=O)CCCN2CCCC2)c(OC)c1` the Potency was “inactive”.
With `N[C@H](Cc1c[nH]c2ccccc12)C(=O)O` the Potency was “inactive”.
`COc1ccc(C)cc1N` was tested, and the Potency was “inactive”.
`CC(C)(C)c1cc(Cc2cc(C(C)(C)C)c(O)c(C(C)(C)C)c2)cc(C(C)(C)C)c1O` was tested, and the Potency was “inactive”.
`NCCN1CCNCC1` was tested, and the Potency was “inactive”.
With `CC(C)CC(C)O` (stereo not given) the Potency was “inactive”.
In the case of `CC(=O)OC1CC(C)OC(C)O1` (stereo not given), the Potency is reported as “inactive”.
For `C=Cc1ccc(C)cc1`, the Potency was “inactive”.
With `CN(C)c1ccc(O)c2c1C[C@H]1C[C@H]3[C@H](N(C)C)C(=O)C(C(N)=O)=C(O)[C@@]3(O)C(=O)C1=C2O` the “activation” value was -0.884%.
With `O=C(O)/C=C/C(=O)O` the Potency was “inactive”.
In the case of `Cc1ccc(C(C)C)c(O)c1`, the Potency is reported as “inactive”.
`CC(CCl)OP(=O)(OC(C)CCl)OC(C)CCl` (stereo not given) was tested, and the Potency was “inactive”.
`OC1C(O)C(O)C(O)C(O)C1O` (stereo not given) was tested, and the Potency was “inactive”.
In the case of `CCCCCCCCCCCCCCCCO`, the Potency is reported as “inactive”.
With `COc1ccc(N)c(C)c1` the “activation” value was 0.542%.
`Cc1ccc2ncccc2c1` was tested, and the Potency was “inactive”.
`O=[N+]([O-])c1ccc2nc[nH]c2c1` was tested, and the Potency was “inactive”.
